# Results reported in PubChem BioAssay (EPA / NIEHS).
# Activity calls are given as the source filed them. How the source made its calls: active means hit-call score of the fitted dose curve at least 0.9, where 1 is the maximum; inactive means score below 0.9.
# Experiment: IUF_NPC2-5_viability_120hr: Viability Assessment at 120 hours in the Leibniz Research Institute for Environmental Medicine (IUF) Neural Progenitor Cell Migration and Differentiation Assay (NPC2-5) (AID 2284312)
# Method: IUF_NPC2-5 is a cell-based, multiplexed assay that uses hNPC, a human primary neural progenitor cells, with measurements taken at 72 or 120 hours after chemical dosing in a 96-well plate. Human neural progenitor cells (hNPC) are generated from human fetal brain cortex at gestational week (GW) 16-19. In the neural progenitor cell migration and differentiation assay (NPC2-5), hNPCs grown as spheres are plated on an extracellular matrix and migrate and differentiate out of the sphere core. The processes radial glia migration, neuronal and oligodendrocyte migration as well as neuronal differentiation, neuronal morphology and oligodendrocyte differentiation are studied using automated phase contrast imaging and automated fluorescence imaging in combination with high content image analysis. In parallel, the cell viability is assessed using an alamar blue viability assay and the cytotoxicity using a lactate dehydrogenase dependent membrane integrity assay.IUF_NPC2-5_viability_120hr is one of 12 assay components measured from the IUF_NPC2-5 assay. It is designed to measure cell viability assessed as mitochondria-dependent reduction of resazurin to resorufin using the alamar blue viability assay. The viability is measured as a fluorescence signal (relative fluorescence unit) in a multiplate reader. Data from the IUF_NPC2-5_viability_120hr component was analyzed at the endpoint IUF-NPC2-5_viability_120hr in the positive analysis fitting direction relative to DMSO as the negative control and baseline of activity. Using a type of viability reporter, gain or loss-of-signal activity can be used to understand viability effects.
# Culture protocol: After the cell expansion period the cells are cultured for up to four weeks in which they are passaged every week as described in 3.6. Between one to three days after passaging spheres at a size of 0.3 mm are picked for the test method. For the assessment of neural progenitor cell migration and differentiation, the spheres are plated on poly-D-lysine/laminin coated 96-well flat bottom plates in differentiation medium (N2) to initiate migration and differentiation. Thereby one 0.3 mm big sphere is plated in the middle of a well. The differentiation medium consists of DMEM and Ham's F12 at a ratio of 3 to 1 supplemented with 1% N2 and 1% penicillin and streptomycin. Within 5 days NPCs radially migrate out of the sphere core and differentiate into radial glia cells (nestin positive), neurons (TUBB3 positive), oligodendrocytes (O4 positive) and astrocytes (GFAP positive). Cultivation during the test method is performed at 37C and 5% CO2 at a ph of 7.2-7.6.Exposure: 0.3 mm big hNPC are plated in the already prepared test conditions. Exposure starts at day 0 of differentiation and is continued over five days of differentiation until the experiment is terminated. Cells are fed with fresh medium at day 3 of differentiation. Therefore, half of the test condition solution (e.g. solvent control or compound dilution) is replaced by freshly prepared test condition solution.Test Method: Migration distance and cytotoxicity is determined after 72 hours based on brightfield images of each well. The assay is terminated by the assessment of cell viability and cytotoxicity as well as cell fixation after 120 h. Immunocytochemistry is performed for Hoechst positive nuclei, TUBB3 positive neurons and O4 positive oligodendrocytes. On the ICC images, migration after 120 hours, neuronal and oligodendrocyte number, neuronal morphology and neuron/oligodendrocyte specific migration is assessed. immunocytochemical staining (ICC) generates an image for each sphere. The plates are scanned using an automated high content imaging device and all nuclei and their positions are determined automatically based on their intensity and size. Images are imported to the Omnisphero software to run the image analysis that measures the following endpoints. The method is set up for 8 test conditions including 7 compound concentrations and one SC. […]
Structure (SMILES),outcome,AC50
CCOc1cc(Oc2ccc(C(F)(F)F)cc2Cl)ccc1[N+](=O)[O-],inactive,
CCCCC(CC)COC(=O)c1ccccc1C(=O)OCC(CC)CCCC (centres undefined),inactive,
N#Cc1nn(-c2c(Cl)cc(C(F)(F)F)cc2Cl)c(N)c1S(=O)C(F)(F)F (centres undefined),inactive,
CN(C)C(=S)SSC(=S)N(C)C,,29.1 µM (active)
Cc1ccc(-c2c(Cl)nc(C#N)n2S(=O)(=O)N(C)C)cc1,,11.7 µM (active)
COC(=O)N(OC)c1ccccc1COc1ccn(-c2ccc(Cl)cc2)n1,,1.55 µM (active)
C=CC1(C)OC(=O)N(c2cc(Cl)cc(Cl)c2)C1=O (centres undefined),inactive,
CCOC(=O)CC(SP(=S)(OC)OC)C(=O)OCC (centres undefined),inactive,
CO/C=C(/C(=O)OC)c1ccccc1Oc1cc(Oc2ccccc2C#N)ncn1,inactive,
CC(C)(C)c1ccc(CSc2cnn(C(C)(C)C)c(=O)c2Cl)cc1,inactive,
COP(N)(=O)SC (centres undefined),inactive,
COP(=S)(OC)Oc1nc(Cl)c(Cl)cc1Cl,inactive,
CCCCOC(=O)c1ccccc1C(=O)OCCCC,inactive,
CNC(=O)ON=CC(C)(C)SC,inactive,
